Bioassay records (PubChem)
Only some compounds are listed: those with a hit (about 7% of all), similar ones and a draw of the others.
Integrin act MD: activators of alpha7 integrin expression for muscular dystrophy; alpha7betagal myoblasts, beta-gal FDG fluorescence, 48 h; Potency, µM (doses to about 38.3 µM), for inactives: at the highest dose activation, hits mostly activators; actives 0.064% (n = 350,000); AID 624291;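 also: potency is read from the fitted curve at half-maximal effect; 100% = response of the positive control SU9516; nearly all actives have a fitted effect of over 60% in size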
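Alpha7betagal+/- myoblasts (passage 13) were plated 16-24 hr, then exposed to compounds (1:260 dilution of DMSO stock) for 48 hours at 37C. After MPER lysis, β-galactosidase reporter activity was read as FDG fluorescence (ex 480/em 540) after 30 minutes.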
S2 tox: cell viability loss in ATXN counter-screen; actives 0.49% (n = 400,000); S2 cells (HEK-293 line with an ATXN2-luciferase reporter) viability, CellTiter-Fluor protease fluorescence, 24 h; AID 651635; Potency, µM (top dose mostly 56.7 µM), actives largely listed as cytotoxic; also: potency is read from the fitted curve at half-maximal effect; nearly all actives have a fitted effect of over 40% in size
ATXN2 expr inh: inhibitors of ATXN2 expression. Potency, µM (titrated, usually from 57 µM), inactives show top-dose activity change, negative = inhibition, hits mostly inhibitors. actives 0.72% (n = 360,000). HEK-293 ATXN2-luciferase reporter, luminescence, 24 h. AID 1745845; also: potency is read from the fitted curve at half-maximal effect; % is scaled to controls: 0 for no effect and ±100 for the full control effect; nearly all actives have a fitted effect of over 55% in size
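qHTS (up to 57 uM final) was run with 24 h compound exposure of reporter cells at 37 °C. Each well was multiplexed: SteadyGlo luminescence measured ATXN2-luciferase expression after a fluorogenic Gly-Phe-AFC viability readout (25 uM final).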
DRD3 agonist: D3 dopamine receptor (human) agonism; P35462; D3R DiscoveRx beta-arrestin cells, luminescence, 90 min; max activation, %; actives 0.58% (n = 410,000); in the data active = max activation above about 30%; also: 0% is about no effect
Target sequence (P35462 whole entry, looked up): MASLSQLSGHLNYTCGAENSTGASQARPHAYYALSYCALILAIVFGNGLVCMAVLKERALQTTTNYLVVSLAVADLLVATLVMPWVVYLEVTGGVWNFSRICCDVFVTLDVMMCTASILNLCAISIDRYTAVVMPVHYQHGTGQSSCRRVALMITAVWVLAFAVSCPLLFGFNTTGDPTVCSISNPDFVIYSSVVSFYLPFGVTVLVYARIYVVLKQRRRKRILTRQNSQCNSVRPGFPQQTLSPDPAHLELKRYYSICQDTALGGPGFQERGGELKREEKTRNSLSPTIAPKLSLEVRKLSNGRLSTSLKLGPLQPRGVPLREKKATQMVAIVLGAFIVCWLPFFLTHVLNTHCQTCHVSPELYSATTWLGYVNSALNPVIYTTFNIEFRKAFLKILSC
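Agonist-mode cell screen: cells plated at 1500/well and incubated overnight at 37 °C, then exposed to library compounds for 90 min at 37 °C. Detection reagent was added for 30–60 min at room temperature, and luminescence was read.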
IL1B secr inh: inhibitors of inflammasome signaling (IL-1 beta secretion) | THP-1 LPS/ATP IL-1B secretion, AlphaLISA, 16 h; stronger effect = lower value | activity change, % at 57.5 µM | actives 4.7% (n = 360,000) | AID 743279; in the data active = activity change below about -50%; inconclusive = mostly about -30% to -49%; also: % is scaled to controls: 0 for no effect and ±100 for the full control effect
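Secreted IL-1B measured by AlphaLISA bead assay after 16 h compound exposure of THP-1 cells; compounds (final up to 57.5 uM) added 1 h before LPS (250 ng/mL) and ATP (1.25 mM) stimulation; lower signal means less secretion.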
D3 antag: D3 dopamine receptor (human) antagonism. max response, negative = inhibition, %. P35462. D3R cells, DiscoveRx beta-arrestin luminescence, antagonist mode; stronger effect = lower value. actives 2.5% (n = 360,000); in the data active = max response below about -50%; inconclusive = no clear call, values can overlap the other calls; also: % is scaled to controls: 0 for no effect and ±100 for the full control effect
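Cells plated overnight at 1500 cells/well, then exposed to library compounds with dopamine controls for 90 minutes at 37 degrees C. DiscoveRx reagent added for 30–60 minutes at room temperature; luminescence read, quantitative HTS format.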
The depositor's hits bear a star; ! = a repeat was not active. Unless noted, calls follow the shape of the dose curve; as a rule, active = well fitted curve in the direction sought with a large enough effect; inconclusive = small, poorly fitted or top-dose-only effect, or another doubt; inactive = no such curve, though single readings can be large; an effect the other way counts as inactive or inconclusive.

For COCCCNC(=O)CCc1nc(-c2ccccc2)no1 the results were Integrin act MD 13%, S2 tox inactive, ATXN2 expr inh 3%, DRD3 agonist 1, IL1B secr inh 23 and D3 antag 9.
Screening CC1=CC2=C(C=O)C(=O)C(C)(O)C(O)C2=CO1 (stereo not given) returned Integrin act MD -10%, S2 tox inconclusive, DRD3 agonist -2, IL1B secr inh -62* and D3 antag 9.
COc1cc2c(cc1OC)CN(c1nc(CN3CCCCC3)nc3sc4c(c13)CCCC4)CC2 was read as Integrin act MD -25%, S2 tox inconclusive, ATXN2 expr inh -12%, DRD3 agonist 6, IL1B secr inh -11 and D3 antag 23.
Oc1cccc(C=Nc2cccc3ccccc23)c1O was read as Integrin act MD -53%, S2 tox inconclusive, ATXN2 expr inh inconclusive, DRD3 agonist 0, IL1B secr inh -59* and D3 antag -75*.
O=C(/C=C/c1ccc(F)cc1)NC(=S)Nc1ccccc1 was read as Integrin act MD 10%, S2 tox inconclusive, ATXN2 expr inh 3%, DRD3 agonist 4, IL1B secr inh inconclusive and D3 antag 5.
`Cc1ccc(S(=O)(=O)N(C)c2ccccc2C(=O)Nc2ccc3c(c2)OCCO3)cc1` gave Integrin act MD 1%, S2 tox inconclusive, ATXN2 expr inh 1%, DRD3 agonist 5, IL1B secr inh -16 and D3 antag -6.
`COc1ccc(-c2cc(C(=O)N(C)CC(=O)Nc3cccc(F)c3)c3ccccc3n2)cc1` gave Integrin act MD 5%, S2 tox inconclusive, ATXN2 expr inh -10%, DRD3 agonist 1, IL1B secr inh -56* and D3 antag 15.
For COC(=O)c1ccc(NCc2c(O)ccc(O)c2Br)cc1Cl the results were Integrin act MD -48%, ATXN2 expr inh inconclusive, DRD3 agonist -4, IL1B secr inh -119* and D3 antag -17.
Screening O=C(NCc1ccccc1)C(c1ccc(F)cc1)N1CCN(CCN2CCOCC2)CC1 (stereo not given) returned DRD3 agonist -7, IL1B secr inh 11 and D3 antag -24.
For CCOC(=O)[C@H]1[C@H]2COc3ccc(C)cc3[C@@H]2N2C(=O)c3cc(OC)c(OC)cc3NC(=O)[C@@]12C the results were Integrin act MD 0%, S2 tox inactive, ATXN2 expr inh 1%, DRD3 agonist -17, IL1B secr inh -15 and D3 antag -60*.
Screening Cc1ccc2nc(/C(C#N)=C\c3cc(C)n(-c4cccc([N+](=O)[O-])c4)c3C)[nH]c2c1 returned Integrin act MD 5%, S2 tox inactive, ATXN2 expr inh -16%, DRD3 agonist -62, IL1B secr inh inconclusive and D3 antag -53*.
CN(CC(=O)Nc1ccc(Cl)cc1)C(=O)COc1ncnc2ccccc12 was read as Integrin act MD -8%, DRD3 agonist 2, IL1B secr inh 14 and D3 antag -5.
CCOC(=O)c1ccc(Oc2nc(NC)nc(OC)n2)cc1 was read as Integrin act MD 12%, S2 tox inactive, ATXN2 expr inh 4%, DRD3 agonist -3, IL1B secr inh -1 and D3 antag inconclusive.
Screening COCCOCCn1c(/C=C/c2ccccc2)nc2ccccc21 returned Integrin act MD -21%, S2 tox inconclusive, ATXN2 expr inh 11%, DRD3 agonist -5, IL1B secr inh -3 and D3 antag 1.
C#CCOCCOCCOCCNc1nc(N2CCN(C(=O)CCCCCCCCCCNC(=O)[C@H](CO)n3cc(CCCSC)nn3)CC2)nc(N2CCN(C(=O)CCCCCCCCCCNC(=O)[C@H](CCCN=C(N)N)n3cc(C[C@@H](C)CC)nn3)CC2)n1 was read as Integrin act MD -33%, S2 tox 11µM*, ATXN2 expr inh 11µM*, DRD3 agonist -8, IL1B secr inh -103* and D3 antag -23.
`Cc1cc2c(cc1C)CSC(c1c(O)ccc3ccccc13)SC2` gave Integrin act MD -28%, ATXN2 expr inh inconclusive, DRD3 agonist 3, IL1B secr inh -78* and D3 antag -16.
COc1ccc(C(=O)N2CCCCC2)cc1S(=O)(=O)Nc1ccccc1 was read as Integrin act MD 0%, S2 tox inactive, ATXN2 expr inh 9%, DRD3 agonist 1, IL1B secr inh 16 and D3 antag 14.
